# Most compounds without a hit are left out; they make up all but 11% or so of the library.
# USP28 inh: human USP28 deubiquitinase inhibition; Q96RU2; purified USP28, Ub-rhodamine cleavage fluorescence, 30 min; inhibition, % at 25 µM; actives 3% (n = 47,000)
# Target sequence (Q96RU2 whole entry, looked up): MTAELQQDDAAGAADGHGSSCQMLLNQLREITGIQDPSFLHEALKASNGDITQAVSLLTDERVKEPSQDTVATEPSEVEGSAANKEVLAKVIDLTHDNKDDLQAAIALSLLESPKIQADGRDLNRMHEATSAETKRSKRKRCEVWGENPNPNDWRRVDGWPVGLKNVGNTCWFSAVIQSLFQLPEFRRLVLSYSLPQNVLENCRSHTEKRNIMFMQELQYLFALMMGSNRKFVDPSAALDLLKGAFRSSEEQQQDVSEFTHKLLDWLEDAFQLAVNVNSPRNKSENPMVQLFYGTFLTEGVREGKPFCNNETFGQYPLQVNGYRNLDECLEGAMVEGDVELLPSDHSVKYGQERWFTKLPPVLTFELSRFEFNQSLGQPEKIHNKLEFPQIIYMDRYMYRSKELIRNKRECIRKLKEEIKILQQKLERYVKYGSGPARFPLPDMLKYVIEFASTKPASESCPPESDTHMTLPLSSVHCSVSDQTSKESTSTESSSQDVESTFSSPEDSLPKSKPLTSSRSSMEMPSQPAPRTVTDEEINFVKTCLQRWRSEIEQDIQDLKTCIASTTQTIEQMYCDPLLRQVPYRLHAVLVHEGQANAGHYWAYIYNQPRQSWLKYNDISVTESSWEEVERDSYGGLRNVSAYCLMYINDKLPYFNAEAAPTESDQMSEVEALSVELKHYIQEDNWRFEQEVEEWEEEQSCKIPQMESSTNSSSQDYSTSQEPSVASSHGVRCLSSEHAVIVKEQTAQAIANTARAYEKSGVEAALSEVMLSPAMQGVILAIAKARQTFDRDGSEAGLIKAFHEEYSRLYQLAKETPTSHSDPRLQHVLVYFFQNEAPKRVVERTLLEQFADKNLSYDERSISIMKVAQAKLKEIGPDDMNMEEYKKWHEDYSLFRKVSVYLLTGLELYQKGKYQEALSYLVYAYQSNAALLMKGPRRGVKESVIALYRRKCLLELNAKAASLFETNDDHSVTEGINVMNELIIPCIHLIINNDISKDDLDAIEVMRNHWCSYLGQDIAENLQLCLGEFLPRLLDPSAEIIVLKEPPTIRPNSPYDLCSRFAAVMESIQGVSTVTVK
# USP17 block: blocks human USP17 ubiquitin-rhodamine cleavage | A8MUK1 | purified USP17, Ub-rhodamine cleavage fluorescence, 3 h | inhibition, % at 50 µM | actives 6.5% (n = 47,000) | AID 1645855
# USP30 inh: blocks human USP30 ubiquitin-rhodamine cleavage; inhibition, % at 25 µM; AID 1645860; Q70CQ3; purified USP30, Ub-rhodamine cleavage fluorescence; actives 5.3% (n = 47,000)
# * = called active by the depositor; i = inactive; / = not tested or not shown. No stated cut-off is given here; in the data, active means inhibition above about 30%; inactive means the rest.
SMILES,USP28 inh,USP17 block,USP30 inh
Cc1cccc(NC(=O)Cn2cnc3c(c(C)c(C)n3-c3ccccc3)c2=O)c1,6,23,0
Fc1cccc(-c2nnc3sc(-c4ccco4)nn23)c1,3,-1,-65
COc1cccc(C2CC(=O)Nc3n[nH]c(-c4ccccc4)c32)c1OC (stereo unspecified),7,21,19
CCC(C)NC(=O)c1cn2c3c(cccc3c1=O)CC2 (stereo unspecified),-1,4,-3
COc1cccc(CNC(=O)c2cc(S(=O)(=O)N3CCCC3)ccc2Cl)c1OC,7,0,0
Cc1ccc(NC(=O)CCc2nnc3c(=O)n(-c4cc(C)cc(C)c4)ccn23)cc1,5,15,43*
Clc1ccc2nc(COc3ccccc3Cc3ccccc3)[nH]c2c1,5,31*,10
Cc1ccc(Cn2c(CCNC(=O)c3ccc(Cl)cc3)nc3ccccc32)cc1,1,68*,52*
COc1ccc(CCNC(=O)c2noc3c2CCc2sccc2-3)cc1OC,76*,52*,-1
O=C(O)c1ccccc1N[C@H]1O[C@H](CO)[C@@H](O)[C@@H](O)[C@H]1O,-15,/,-63
O=C(Nc1nc2c(s1)CN(C(=O)c1cc(-c3ccco3)on1)CC2)C1CC1,4,35*,-83
Fc1ccc(Oc2ncnc3oc(-c4ccccc4)cc23)c(Cl)c1,-107,-9,-237
COCCn1c(SCC(=O)Nc2cccc3ccccc23)nc2ccccc21,-3,-1,-12
Cc1cc(F)ccc1NC(=O)Cn1c(=O)c2cccnc2n(-c2ccccc2)c1=O,-57,-32,-191
CN(c1ccccc1)S(=O)(=O)c1ccc(C(=O)Nc2nc(-c3ccccc3)c(-c3ccccc3)s2)cc1,-13,-9,-8
O=C(CCc1ccc(S(=O)(=O)N2CCOCC2)cc1)OCC(=O)c1ccc(-c2ccccc2)cc1,15,25,31*
O=C1OC(C(=O)Nc2nc3c(ccc4ccccc43)s2)Cc2ccccc21 (stereo unspecified),6,39*,9
O=C(NCCC1=CCCCC1)[C@H]1CCCC[C@H]1C(=O)O,1,3,8
Cc1nc(-c2ccccc2)sc1C(=O)CSc1ccc(F)cc1,20,14,32*
O=C1CC(NS(=O)(=O)c2ccc3c(c2)OCCO3)CN1c1ccc(F)cc1 (stereo unspecified),3,3,1
CS(=O)(=O)N(CC(=O)Oc1cccc(C(F)(F)F)c1)c1ccc(Cl)cc1,3,1,0
COc1ccc(S(=O)(=O)N2CCC(Cc3ccccc3)CC2)cc1NC(C)=O,14,21,35*
CCC(C)Oc1cccc(C(=O)Nc2ccc(CN3CCOCC3)cc2)c1 (stereo unspecified),80*,-8,0
Cn1cc(C(=O)NCc2ccc(F)cc2)c(S(=O)(=O)N2CCCCC2)n1,-6,-43,-4
Cc1ccc(C(=O)Nc2cc3c4c(c2)C(C)C(=O)N4CCC3)cc1 (stereo unspecified),25,-32,-93
SMILES,USP28 inh,USP17 block,USP30 inh
Cc1cccc(Nc2nccc(-n3nc(C)cc3C)n2)c1,13,12,29
COc1ccc(CC(=O)NCc2cc(-c3ccc(Cl)cc3)on2)cc1,-2,16,13
CC(C)CC(NC(=O)c1ccc(Cl)cc1Cl)c1nc2ccccc2[nH]1 (stereo unspecified),4,69*,-45
O=C(c1scc2c1CCCC2)N1CCN(c2ccccc2O)CC1,4,0,6
CCOC(=O)Cc1nc2ccccc2n(CC2CC2)c1=O,0,-13,-15
O=C(CSc1ncn[nH]1)Nc1ccc2c(c1)OCO2,-12,/,-4
COc1ccc(C(=O)OCC(=O)N2CCC(Cc3ccccc3)CC2)cc1[N+](=O)[O-],36*,11,46*
Cc1cc(C)n2nc(Cc3ccccc3)nc2n1,2,-11,-15
Cc1cc(=O)n(CC(=O)Nc2cccc(F)c2)c(N2CCCCC2)n1,-5,0,-7
COCCN1Cc2cccc(C(=O)NCc3ccccc3OC)c2C1=O,11,-10,6
O=c1[nH]c2ccc(S(=O)(=O)Nc3ccc(O)c4ccccc34)cc2[nH]1,27,63*,-10
Cc1c(OCC(=O)Nc2nc3ccccc3[nH]2)ccc2c3c(c(=O)oc12)CCC3,8,37*,52*
O=C(CSc1nc2ccccc2n1S(=O)(=O)c1ccc(Br)cc1)Nc1ccc([N+](=O)[O-])cc1Cl,54*,-10,-48
Cn1c(N)c(C(=O)Cn2nnc(-c3ccccc3Cl)n2)c(=O)n(C)c1=O,-20,-7,-5
Cc1nc2nc(CN(C(=O)C(C)C)c3ccccc3)nn2c(C)c1Cl,0,-3,0
O=C(CNC(=O)c1cc(F)cc(F)c1)Nc1nc2ccccc2[nH]1,5,8,17
COc1cc(-c2ccno2)ccc1S(=O)(=O)Nc1ccc(F)cc1C,3,-6,-1
CCOc1ccc(CCNC(=O)c2cccc3c2C(=O)N(CCOC)C3)cc1OCC,53*,-16,-9
CN(C)S(=O)(=O)c1cccc(-c2nnc(C3(c4cccc(F)c4)CCOCC3)o2)c1,7,8,0
CCCC(=O)c1c[nH]c(C(=O)NCc2ccc(F)cc2)c1,35*,69*,23
CC1=C(C(=O)Nc2ccccc2)C(c2ccc(C#N)cc2)NC(=O)N1 (stereo unspecified),-3,0,-21
CCCC(=O)N(Cc1ccccc1)c1nnc(C23CC4CC(CC(C4)C2)C3)s1,12,8,12
NCC(=O)N1CCc2nc3ccccc3n2C(Cc2ccccc2)C1 (stereo unspecified),4,-24,5
CCc1ccc(Nc2cc(C(=O)NC3CCCC3)c3ccccc3n2)cc1,-10,-5,-13
Cc1ccc(S(=O)(=O)N(CC(C)C)C2CCS(=O)(=O)C2)cc1 (stereo unspecified),-4,/,7
SMILES,USP28 inh,USP17 block,USP30 inh
CC(C)=CCc1c2c(c3occ(-c4ccc(O)cc4)c(=O)c3c1O)C=CC(C)(C)O2,42*,91*,57*
CCCCc1nc2sc3c(NCc4cccnc4)ncnc3c2c2c1CCC2,/,7,/
O=C(Nc1ccc(O)cc1)c1cccn2c(-c3ccccc3F)nnc12,37*,-6,25
O=C1c2cccc(OCc3ccc(Cl)cc3)c2CCN1Cc1cccnc1,23,18,32*
COc1ccc(CCNC(=O)Cn2c(=O)c3sccc3n(Cc3ccccc3F)c2=O)cc1OC,-6,60*,52*
O=C(CCc1nnc2n(Cc3ccc(F)cc3)c(=O)c3ccccc3n12)N1CCCC1,0,2,8
COc1ccc(/C=C2\CC(=O)c3ccccc3C2)c(OC)c1,14,5,-16
Cc1ccccc1NS(=O)(=O)c1ccc2onc(C(=O)N3CCOCC3)c2c1,-8,-16,0
CCc1nc(-c2csc(S(=O)(=O)N3CCc4ccccc43)c2)no1,6,-1,13
COc1cc(OC)c2c(C)c(CC(=O)N3CCC[C@H]3C(=O)O)c(=O)oc2c1,3,-7,7
COC(=O)c1ccccc1NC(=O)C1CCCN(c2nnc(-n3cccc3)s2)C1 (stereo unspecified),18,/,36*
CN(C)C(=O)c1ccc2c(c1)ncn2CCNC(=O)NC(C)(C)C,-1,0,-1

# Assay outcomes from PubChem.
